Results filed as inconclusive are left out. Activity calls are given as the source filed them. Unless noted, the call rests on the fitted dose curve; in most records, active means well fitted curve in the direction sought with a large enough effect in the repeat runs; inconclusive means weak or mixed curves; inactive means no such curve, though single readings can be large; an effect the other way counts as inactive or inconclusive.
Key:
[1] = qHTS assay to identify small molecule antagonists of the thyroid receptor (TR) signaling pathway (AID 743065); further: series mostly up to about 70 µM; nearly all actives have a fitted effect of over 55% in size
In short: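 GH3.TRE-Luc rat pituitary cells carrying two TR response elements driving luciferase were plated for 4 h, given compound plus 1 nM T3 (final), and incubated 23.5 h at 37 C. ONE-Glo luminescence measured reporter inhibition; CellTiter-Fluor fluorescence tracked cytotoxicity.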

[2] = tested on: thyroid hormone receptor (rat, GH3 cells); assay: qHTS assay to identify small molecule agonists of the thyroid receptor (TR) signaling pathway (AID 743066; calls by dose curve)
[3] = target: Estrogen receptor (Homo sapiens) (UniProt P03372); assay: qHTS assay to identify small molecule antagonists of the estrogen receptor alpha (ER-alpha) signaling pathway (AID 743069; active means well fitted curve in the direction sought with a large enough effect in the signal ratio in the repeat runs, not every such curve was filed as active; the % refers to the signal ratio)
Sequence of Estrogen receptor (Homo sapiens) (P03372 whole entry, looked up): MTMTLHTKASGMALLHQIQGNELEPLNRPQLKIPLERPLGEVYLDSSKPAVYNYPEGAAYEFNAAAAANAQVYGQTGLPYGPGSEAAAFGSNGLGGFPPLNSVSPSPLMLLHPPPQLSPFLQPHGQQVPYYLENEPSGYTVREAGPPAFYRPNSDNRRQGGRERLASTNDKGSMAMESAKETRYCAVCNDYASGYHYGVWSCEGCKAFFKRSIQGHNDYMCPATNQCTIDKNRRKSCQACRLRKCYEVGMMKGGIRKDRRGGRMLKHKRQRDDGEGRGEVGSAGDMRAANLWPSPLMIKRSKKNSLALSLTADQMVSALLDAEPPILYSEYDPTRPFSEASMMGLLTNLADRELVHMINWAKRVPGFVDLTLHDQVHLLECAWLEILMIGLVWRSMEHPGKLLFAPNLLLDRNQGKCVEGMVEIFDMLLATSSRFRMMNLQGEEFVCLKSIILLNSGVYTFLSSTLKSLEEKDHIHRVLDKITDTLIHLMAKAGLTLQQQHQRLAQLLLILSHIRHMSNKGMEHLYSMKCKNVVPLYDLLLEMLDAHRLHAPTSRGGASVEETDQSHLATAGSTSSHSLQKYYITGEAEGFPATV
In short: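 Screening used a UAS-driven beta-lactamase reporter integrated into HEK293 cells expressing ER-alpha, stimulated with 17beta-estradiol alongside test compounds over 18 hr at 37C; signal came from LiveBLAzer B/G FRET fluorescence.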

[4] = qHTS assay to identify small molecule antagonists of the estrogen receptor alpha (ER-alpha) signaling pathway - cell viability counter screen (AID 743074; calls by dose curve; further: nearly all actives have a fitted effect of over 45% in size)
[5] = target: Estrogen receptor (Homo sapiens) (UniProt P03372); assay: qHTS assay to identify small molecule agonists of the estrogen receptor alpha (ER-alpha) signaling pathway (AID 743075; calls by dose curve)
[6] = target: Estrogen receptor (Homo sapiens) (UniProt P03372); assay: qHTS assay to identify small molecule agonists of the estrogen receptor alpha (ER-alpha) signaling pathway using the BG1 cell line (AID 743079); further: nearly all actives have a fitted effect of over 20% in size; further: potency means the concentration at half of the fitted maximal effect
[7] = qHTS assay to identify small molecule antagonists of the estrogen receptor alpha (ER-alpha) signaling pathway using the BG1 cell line (AID 743080; calls by dose curve;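 further: BG1 cells stimulated with 17beta-estradiol alongside compound; series mostly up to about 70 µM; nearly all actives have a fitted effect of over 25% in size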)
In short: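 Luciferase inhibition measured with ONE-Glo after 30 min at RT in BG1Luc4E2 cells given test compounds and 17beta-estradiol for 21.5 h at 37 C; CellTiter-Fluor viability read in the same wells beforehand.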

[8] = qHTS assay to identify small molecule antagonists of the estrogen receptor alpha (ER-alpha) signaling pathway using the BG1 cell line - cell viability counter screen (AID 743081);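 further: compound given together with 17beta-estradiol as the ER stimulus; series mostly up to about 70 µM; nearly all actives have a fitted effect of over 45% in size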
[9] = target: Aromatase (Homo sapiens) (UniProt P11511); assay: qHTS assay to identify aromatase inhibitors (AID 743083); further: series mostly up to about 70 µM; nearly all actives have a fitted effect of over 55% in size
Sequence of Aromatase (Homo sapiens) (P11511 whole entry, looked up): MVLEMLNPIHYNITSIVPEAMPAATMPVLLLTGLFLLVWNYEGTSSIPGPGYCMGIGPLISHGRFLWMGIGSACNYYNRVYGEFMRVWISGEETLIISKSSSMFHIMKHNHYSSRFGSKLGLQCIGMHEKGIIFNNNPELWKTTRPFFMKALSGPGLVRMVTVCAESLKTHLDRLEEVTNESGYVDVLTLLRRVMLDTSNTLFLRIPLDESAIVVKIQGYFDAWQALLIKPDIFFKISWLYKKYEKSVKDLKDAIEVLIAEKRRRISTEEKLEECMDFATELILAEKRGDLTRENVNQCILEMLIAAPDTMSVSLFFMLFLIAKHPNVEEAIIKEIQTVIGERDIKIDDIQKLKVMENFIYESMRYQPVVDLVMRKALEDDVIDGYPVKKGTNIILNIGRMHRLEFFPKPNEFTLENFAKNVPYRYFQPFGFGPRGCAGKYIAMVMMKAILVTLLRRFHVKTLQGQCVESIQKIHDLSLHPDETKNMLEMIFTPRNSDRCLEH

[10] = qHTS assay to identify aromatase inhibitors - cell viability counter screen (AID 743084);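 further: cells stimulated with testosterone during compound exposure; nearly all actives have a fitted effect of over 55% in size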
[11] = target: Aryl hydrocarbon receptor (Homo sapiens) (UniProt P35869); assay: qHTS assay to identify small molecule that activate the aryl hydrocarbon receptor (AhR) signaling pathway (AID 743085);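 further: HG2L7.5c1 human HepG2 liver cells with stably integrated DRE-driven firefly reporter; series mostly up to about 70 µM; nearly all actives have a fitted effect of over 15% in size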
Sequence of Aryl hydrocarbon receptor (Homo sapiens) (P35869 whole entry, looked up): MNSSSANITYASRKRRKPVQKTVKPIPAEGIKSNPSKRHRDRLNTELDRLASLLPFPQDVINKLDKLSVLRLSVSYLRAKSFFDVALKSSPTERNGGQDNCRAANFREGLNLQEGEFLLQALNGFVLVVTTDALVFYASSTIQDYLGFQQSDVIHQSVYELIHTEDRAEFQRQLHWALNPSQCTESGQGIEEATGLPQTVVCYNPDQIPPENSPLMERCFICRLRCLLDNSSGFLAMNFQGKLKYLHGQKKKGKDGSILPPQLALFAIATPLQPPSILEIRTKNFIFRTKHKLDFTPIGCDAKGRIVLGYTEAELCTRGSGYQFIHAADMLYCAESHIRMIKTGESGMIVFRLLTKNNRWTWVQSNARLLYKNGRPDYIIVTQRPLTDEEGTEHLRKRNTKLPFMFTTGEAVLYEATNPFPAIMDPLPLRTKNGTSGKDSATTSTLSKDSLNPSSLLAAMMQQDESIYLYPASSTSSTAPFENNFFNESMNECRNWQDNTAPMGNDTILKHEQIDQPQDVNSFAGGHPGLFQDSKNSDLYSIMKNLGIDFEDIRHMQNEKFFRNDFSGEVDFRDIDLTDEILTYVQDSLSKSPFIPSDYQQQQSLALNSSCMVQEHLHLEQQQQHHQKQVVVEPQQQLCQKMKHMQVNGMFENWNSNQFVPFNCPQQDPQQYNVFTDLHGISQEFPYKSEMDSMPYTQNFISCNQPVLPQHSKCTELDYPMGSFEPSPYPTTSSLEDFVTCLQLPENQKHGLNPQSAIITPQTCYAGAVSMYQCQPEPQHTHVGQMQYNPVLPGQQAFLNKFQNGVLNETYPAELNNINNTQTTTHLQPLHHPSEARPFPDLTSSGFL
In short: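 Steps: seed HepG2-AhR-luc cells; allow 5 h at 37C; pin-transfer test compound or vehicle; incubate 24 h at 37C; add viability dye (30 min, 37C) and read fluorescence; add luciferase substrate (30 min, RT) and read luminescence.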

[12] = qHTS assay to identify small molecule that activate the aryl hydrocarbon receptor (AhR) signaling pathway - cell viability counter screen (AID 743086);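 further: HepG2 liver cells carrying the AhR DRE luciferase reporter; series mostly up to about 70 µM; nearly all actives have a fitted effect of over 45% in size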
In short: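 HepG2-AhR-luc (HG2L7.5c1) cells, 4000/well, were preincubated 5 h at 37C, exposed to compound in qHTS format for 24 hr at 37C, then given CellTiter-Fluor for 30 min; viability was read as fluorescence in the reporter wells.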

[13] = target: Peroxisome proliferator-activated receptor gamma (Homo sapiens) (UniProt P37231); assay: qHTS assay to identify small molecule agonists of the peroxisome proliferator-activated receptor gamma (PPARg) signaling pathway (AID 743094; active means well fitted activation curve with a large enough effect in the signal ratio in the repeat runs, not every such curve was filed as active; the % refers to the signal ratio)
Sequence of Peroxisome proliferator-activated receptor gamma (Homo sapiens) (P37231 whole entry, looked up): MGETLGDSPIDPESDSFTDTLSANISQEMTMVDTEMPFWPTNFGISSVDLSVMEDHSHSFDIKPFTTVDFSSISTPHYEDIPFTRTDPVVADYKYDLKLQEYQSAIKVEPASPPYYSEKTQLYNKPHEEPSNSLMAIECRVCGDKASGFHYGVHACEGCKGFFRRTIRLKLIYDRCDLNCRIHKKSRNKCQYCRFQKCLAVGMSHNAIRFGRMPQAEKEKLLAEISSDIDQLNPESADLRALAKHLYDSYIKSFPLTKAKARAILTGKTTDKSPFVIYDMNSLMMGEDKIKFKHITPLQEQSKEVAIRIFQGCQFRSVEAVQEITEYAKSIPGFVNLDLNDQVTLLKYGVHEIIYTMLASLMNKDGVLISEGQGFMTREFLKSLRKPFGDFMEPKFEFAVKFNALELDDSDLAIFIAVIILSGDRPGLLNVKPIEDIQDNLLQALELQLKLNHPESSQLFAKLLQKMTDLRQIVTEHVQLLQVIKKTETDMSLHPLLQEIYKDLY
In short: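 Cell-based bla reporter, HEK293H background, PPARg-driven UAS. Pre-incubation 5 h, 37C, 5% CO2. Compound 17 h, 37C. Substrate 1 h RT; fluorescence.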

[14] = target: Peroxisome proliferator-activated receptor gamma (Homo sapiens) (UniProt P37231); assay: qHTS assay to identify small molecule antagonists of the peroxisome proliferator-activated receptor gamma (PPARg) signaling pathway (AID 743191; calls by dose curve; further: series mostly up to about 63 µM; nearly all actives have a fitted effect of over 30% in size)
In short: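 GeneBLAzer PPARg UAS-bla HEK293H cells carrying a UAS-driven beta-lactamase reporter were plated at 3000 cells/well, preincubated 5 h at 37C, then given compound for 17 h at 37C; LiveBLAzer B/G FRET substrate was read after 1 h at room temperature.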

[15] = qHTS assay to identify small molecule antagonists of the peroxisome proliferator-activated receptor gamma (PPARg) signaling pathway - cell viability counter screen (AID 743194); further: nearly all actives have a fitted effect of over 55% in size
In short: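 PPARg-UAS-bla HEK293H cells were plated, rested 5 h at 37 C, then treated with compounds plus rosiglitazone (50 nM final) for 17 h at 37 C; viability was then read by CellTiter-Glo luminescence after 30 min at room temperature.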

[16] = qHTS assay for small molecule agonists of the antioxidant response element (ARE) signaling pathway (AID 743202; active means well fitted activation curve with a large enough effect in the signal ratio in the repeat runs, not every such curve was filed as active; the % refers to the signal ratio)
In short: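 Steps: seed ARE-bla HepG2 cells (2,000/well); incubate 5 h at 37 C; add compounds by pin tool; incubate 16 h at 37 C; add FRET substrate; read fluorescence after 2 h at RT.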

[17] = qHTS assay for small molecule agonists of the antioxidant response element (ARE) signaling pathway - cell viability counter screen (AID 743203; calls by dose curve; further: nearly all actives have a fitted effect of over 55% in size)
In short: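 Measured in the same wells as the beta-lactamase ARE reporter, this read-out is CellTiter-Glo luminescence from HepG2 ARE-bla cells given compounds for 16 hrs.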

[18] = qHTS assay for small molecule activators of the heat shock response signaling pathway (AID 743210; active means well fitted activation curve with a large enough effect in the signal ratio in the repeat runs, with a control signal flat, not every such curve was filed as active; the % refers to the signal ratio;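 further: HeLa cells with beta-lactamase reporter driven by heat shock elements; series mostly up to about 63 µM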)
In short: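 Activation of heat shock element-controlled beta-lactamase expression is measured in HeLa cells by LiveBLAzer FRET fluorescence, with compound exposure lasting 5 h at 37 C and substrate loading 2.5 h at room temperature.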

[19] = qHTS assay to identify small molecule agonists of the peroxisome proliferator-activated receptor delta (PPARd) signaling pathway - cell viability counter screen (AID 743211); further: nearly all actives have a fitted effect of over 55% in size
In short: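 Viability of GeneBLAzer PPARd UAS-bla HEK293H cells was assessed after 17 h compound incubation at 37C, using CellTiter-Glo reagent added after the reporter read and luminescence recorded 30 min later.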

[20] = qHTS assay for small molecule activators of the heat shock response signaling pathway - cell viability counter screen (AID 743209); further: nearly all actives have a fitted effect of over 50% in size
In short: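 Same-well multiplex: after 2.5 h room-temperature incubation with LiveBLAzer B/G substrate and fluorescence reading, CellTiter-Glo reagent was added to HSE-bla HeLa cells that had received compound for 5 h at 37 C; luminescence read after 30 min.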
On the % scale 0 is the no-effect control and ±100 the full control effect.

CCOC(=O)C1=NOC(c2ccccc2)(c2ccccc2)C1
inactive: Potency [1] | outcome [2] | Potency [3] | Potency [4] | Potency [5] | Potency [6] | Potency [7] | outcome [8] | outcome [9] | Potency [10] | Potency [11] | Potency [12] | Potency [13] | Potency [14] | outcome [15] | Potency [16] | outcome [17] | outcome [18] | outcome [19]

C1CCC2(CCCCO2)OC1
inactive: Potency [1] | outcome [2] | Potency [3] | Potency [4] | Potency [5] | Potency [6] | Potency [7] | outcome [8] | outcome [9] | Potency [10] | Potency [11] | Potency [12] | Potency [13] | Potency [14] | outcome [15] | Potency [16] | outcome [20] | outcome [18] | outcome [19]

CC(=O)NC(=O)c1ccccc1O
inactive: Potency [1] | outcome [2] | Potency [3] | Potency [4] | Potency [5] | Potency [6] | Potency [7] | outcome [8] | outcome [9] | Potency [10] | Potency [11] | Potency [12] | Potency [13] | Potency [14] | outcome [15] | outcome [20] | outcome [18]

CCCCCC(=O)OCCc1ccccc1
inactive: Potency [1] | outcome [2] | Potency [3] | Potency [4] | Potency [5] | Potency [6] | Potency [7] | outcome [8] | outcome [9] | Potency [10] | Potency [12] | Potency [13] | Potency [14] | outcome [15] | outcome [17] | outcome [20] | outcome [18] | outcome [19]

CN1[C@@H]2CC[C@H]1CC(OC(=O)C(O)c1ccccc1)C2 (stereo not given in full)
inactive: Potency [1] | outcome [2] | Potency [3] | Potency [4] | Potency [5] | Potency [6] | outcome [8] | outcome [9] | Potency [10] | Potency [11] | Potency [12] | Potency [13] | Potency [14] | outcome [15] | Potency [16] | outcome [17] | outcome [20] | outcome [18] | outcome [19]

C=C[Si](OC(C)=O)(OC(C)=O)OC(C)=O
inactive: Potency [1] | outcome [2] | Potency [3] | Potency [4] | Potency [5] | Potency [6] | Potency [7] | outcome [8] | outcome [9] | Potency [10] | Potency [12] | Potency [13] | Potency [14] | outcome [15] | outcome [17] | outcome [20] | outcome [19]

[K+]
inactive: Potency [1] | outcome [2] | Potency [3] | Potency [4] | Potency [5] | Potency [6] | Potency [7] | outcome [8] | outcome [9] | Potency [10] | Potency [11] | Potency [12] | outcome [15] | Potency [16] | outcome [17] | outcome [20] | outcome [18] | outcome [19]

Cc1cc(C)c(N=Nc2c(O)c(S(=O)(=O)O)cc3cc(S(=O)(=O)O)ccc23)cc1C
inactive: activity, negative = inhibition [1] -3.21% [at 8.44 µM] | activation [2] 0.237% [at 8.08 µM] | activity, negative = inhibition [3] -5.6% [at 6.71 µM] | activity, negative = cytotoxicity [4] -15.7% [at 6.72 µM] | activation [5] -3.26% [at 6.71 µM] | activation [6] 5.28% [at 8.47 µM] | activity change, negative = inhibition [7] -1.62% [at 8.47 µM] | activity change, negative = cytotoxicity [8] -6.97% [at 8.47 µM] | activity, negative = inhibition [9] -5.99% [at 8.47 µM] | viability change, negative = cytotoxic [12] -19.3% [at 8.47 µM] | activation [13] -9.42% [at 7.08 µM] | activity change, negative = cytotoxicity [15] -10.4% [at 5.95 µM] | activation [16] -8.59% [at 8.36 µM] | viability change, negative = cytotoxic [17] -2.33% [at 8.36 µM] | activity change, negative = cytotoxicity [20] -2.28% [at 5.95 µM] | activation [18] -0.565% [at 5.95 µM] | activity change, negative = cytotoxicity [19] -0.611% [at 5.95 µM]

CO[C@@]1(NC(=O)CSC[C@@H](N)C(=O)O)C(=O)N2C(C(=O)O)=C(CSc3nnnn3C)CS[C@@H]21
inactive: Potency [1] | outcome [2] | Potency [3] | Potency [4] | Potency [5] | Potency [6] | Potency [7] | outcome [9] | Potency [10] | Potency [11] | Potency [12] | Potency [13] | Potency [14] | outcome [15] | outcome [17] | outcome [20] | outcome [18] | outcome [19]

CO[Si](C)(OC)c1ccccc1
inactive: Potency [1] | outcome [2] | Potency [3] | Potency [4] | Potency [5] | Potency [6] | Potency [7] | outcome [8] | outcome [9] | Potency [10] | Potency [11] | Potency [12] | Potency [13] | Potency [14] | outcome [15] | Potency [16] | outcome [20] | outcome [18] | outcome [19]

c1ccc(Cc2ccccc2)cc1
inactive: Potency [1] | outcome [2] | Potency [3] | Potency [4] | Potency [5] | Potency [6] | outcome [8] | outcome [9] | Potency [10] | Potency [11] | Potency [12] | Potency [13] | Potency [14] | outcome [15] | Potency [16] | outcome [17] | outcome [18] | outcome [19]

CCCOC(=O)CC
inactive: Potency [1] | outcome [2] | Potency [3] | Potency [4] | Potency [5] | Potency [6] | Potency [7] | outcome [8] | outcome [9] | Potency [10] | Potency [12] | Potency [13] | Potency [14] | outcome [15] | outcome [20] | outcome [18] | outcome [19]

OCCCCCO
active: Potency [6] 40.3 µM
inactive: Potency [1] | outcome [2] | Potency [3] | Potency [4] | Potency [5] | Potency [7] | outcome [8] | outcome [9] | Potency [10] | Potency [11] | Potency [12] | Potency [13] | Potency [14] | Potency [16] | outcome [17] | outcome [20] | outcome [18]

CC(C)CCCO
inactive: Potency [1] | outcome [2] | Potency [3] | Potency [4] | Potency [5] | Potency [6] | Potency [7] | outcome [8] | outcome [9] | Potency [10] | Potency [11] | Potency [12] | Potency [13] | outcome [15] | outcome [17] | outcome [18] | outcome [19]

CCCCCCCCCCCCCCCCCCO
inactive: Potency [1] | outcome [2] | Potency [3] | Potency [4] | Potency [5] | Potency [6] | Potency [7] | outcome [8] | outcome [9] | Potency [10] | Potency [11] | Potency [12] | Potency [13] | Potency [14] | outcome [15] | Potency [16] | outcome [20] | outcome [18] | outcome [19]

From PubChem BioAssay (Tox21)
